mHTT-CaM PPI inh: mHTT-calmodulin interaction abrogation. P42858. inhibition, % at 15 µM. AlphaScreen His-mHTT/GST-CaM binding, luminescence. 3.6% of 190,000 active;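 further: 0% = both proteins with DMSO and 100% = one protein alone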
Pf apPOL inh: Pf-apPOL DNA polymerase inhibition. 0.25% of 210,000 active. inhibition, % at 10 µM. Recombinant Pf-apPOL, molecular beacon fluorescence, 1.5 h. AID 1794808
* = called active by the depositor; / = not tested or not shown; ! = not confirmed by another sample. Most compounds without a hit are left out; they make up all but 3.5% or so of the library. No stated cut-off is given here; in the data, active means inhibition above about 50%; inactive means the rest.

SMILES	mHTT-CaM PPI inh	Pf apPOL inh
O=C(O)c1coc(CNC(=O)c2cocc2C(=O)O)c1	-2	-3
CCC(=O)N1CCCC(c2ccnc(Nc3ccc(OC)cc3)n2)C1 (stereo unspecified)	-1	-7
COc1ccccc1-c1cnn2c(Nc3ccc(NC(C)=O)cc3)cc(C)nc12	54*	-4
CCc1nnc(NC(=O)c2c(OC)cccc2OC)s1	1	3
Cc1ccc(NC(=O)C2CCN(C(=O)c3cc4ccsc4[nH]3)CC2)c(C)c1	-1	0
O=C(Cn1ccc2c(=O)[nH]ccc21)Nc1ccccc1Cl	17	82*
CC(=O)Nc1ccc(SC[C@H](c2ccccc2)N2CCN(CCc3ccccc3)CCC2=O)cc1	98*	-6
Cc1ccc(C(=O)N2CCCCC2CCN(C)C)s1 (stereo unspecified)	-1	-2
COc1ccc(C(=O)Nc2c3c(nn2-c2cccc(Cl)c2)CSC3)cc1OC	57*	-5
CCCCC(=O)NC(c1ccccc1OC)c1cc([N+](=O)[O-])c2cccnc2c1O (stereo unspecified)	100*!	-71
Cc1ccc(OCC(O)Cn2cnc3ccccc32)cc1 (stereo unspecified)	6	9
Cc1cnc(NC(=O)c2nccnc2C(=O)O)c(C)n1	/	18
COc1ccc(C2/C=C\CN(C(=O)C3CCCCC3)[C@@H](C)C(=O)N2Cc2ccc(F)cc2)cc1 (stereo partly specified)	33	-3
CC1(C)CC(N2COc3ccc4c5c(oc4c3C2)C(=O)c2ccccc2C5=O)CC(C)(C)N1	96*!	37
COc1ccc(-c2nc(NCc3ccc(F)cc3)c3ccccc3n2)cc1OC	87*	-4
Cc1ccc(-n2nc3c(c2NC(=O)c2ccc(Br)o2)CSC3)cc1	47	-6
Cc1oc(C2CCN(C(=O)c3cccc(Br)c3)CC2)nc1C(=O)N1CCCC1	6	-1
O=C(C1CCN(Cc2ccccc2O)CC1)N(CCc1ccccc1)Cc1ccccc1	17	2
O=[N+]([O-])c1cc(F)c(N2CCCC2)cc1N1CCCCCC1	79*	-4
CCCSc1nc2c(cnn2-c2ccc(C)c(C)c2)c(=O)[nH]1	-8	-5
COc1ccc(CC(=O)N2CCN=C2SCc2ccc(Br)cc2)cc1	-16	-15
c1cnc(-c2n[nH]c(C3CCN(CC4CCCCC4)CC3)n2)cn1	-1	-5
Cc1ccc(C2CC(c3ccccc3)n3nnnc3N2)cc1 (stereo unspecified)	9	2
CC(=O)Nc1ccc(Nc2nc(-c3ccccn3)cs2)cc1	92*	-7
O=[N+]([O-])c1ccc2c(c1)OC1(CCCCC1)O2	-4	0
SMILES	mHTT-CaM PPI inh	Pf apPOL inh
CCc1ccc(S(=O)(=O)N=C2C=C(Nc3cccc(C(=O)O)c3)C(=O)c3ccccc32)cc1	80*	-3
Cc1cc(C)cc(NC(=O)C2CC(=O)N(c3ccc(F)cc3)C2)c1 (stereo unspecified)	-11	-2
O=Cc1ccc(-c2ccc3c(c2)C(=O)OC3)o1	-1	/
CCc1ccc(CNC(=O)CCC(=O)N2CC3CCCN3c3ccccc32)cc1 (stereo unspecified)	55*	-2
O=c1ccoc2c(Cl)cc(Cl)cc12	-5	/
CC1CCN(C(=O)c2ccc3c(c2)CC(=O)N3Cc2ccc(F)cc2)CC1	15	-6
COc1ccc2cccc(NC(=O)c3ccco3)c2n1	12	-7
NNc1ncnc2sc3c(c12)CCN(Cc1ccccc1)C3	90*	0
Cc1ccc2c(c1)/C(=C/c1ccc3c(c1)OCO3)c1cccnc1-2	52*	-4
CC1CCCCN1CC(O)COCC12CC3CC(CC(C3)C1)C2 (stereo unspecified)	0	-5
Nc1cc(S(=O)(=O)O)c(N)c2c1C(=O)c1ccccc1C2=O	/	31
CC(C(=O)Nc1ccc(S(=O)(=O)Nc2nccs2)cc1)N1C(=O)c2ccccc2C1=O (stereo unspecified)	19	22
Cc1nnc(NC(=O)c2cn(-c3ccc(F)cc3F)c(=O)c3ccccc23)s1	4	0
CC(=O)N1CCc2cc(Br)cc(S(=O)(=O)NC(C)c3ccccc3)c21 (stereo unspecified)	10	-9
COc1cc(C(CCN2CCCC(C)C2)c2c(OC)cc(OC)c3c2OC(=O)CC3c2ccc(N(C)C)cc2)cc(OC)c1OC (stereo unspecified)	93*	7
CN1C(=O)C2CCCCN2c2ccc(C(=O)N3CCc4ccccc4C3)cc21 (stereo unspecified)	40	-2
Cc1cc(Cl)ccc1N(CC(=O)NC(C)(C)C)S(=O)(=O)c1ccccc1	-4	0
CN(C)CCCN(C(=O)Cc1ccccc1)c1nc2ccc(Br)cc2s1	100*	-6
CC(=O)Nc1ccc(NC(=O)CSc2ccccc2)cc1	-6	-8
O=C1S/C(=C\c2ccc(O)cc2)C(=O)N1CNc1ccc(I)cc1	25	-5
Cc1ccc(NC(=O)c2ccc([N+](=O)[O-])c(C)c2)cc1Cl	-2	-6
COc1cc2c(cc1OC)C(COc1ccc3c(C)cc(=O)oc3c1)N(C(=O)c1ccc(Cl)cc1)CC2 (stereo unspecified)	0	0
O=C(O)Cc1c[nH]c2ccc(O)cc12	85*	95*!
Cn1ncc(I)c1C(=O)Nc1ccc(-c2ccccc2)cc1	-4	-1
COc1ccc(C(=O)Nc2cccc(SC)c2)cc1	-9	1
SMILES	mHTT-CaM PPI inh	Pf apPOL inh
COc1cc(C2Oc3ccccc3C3CC(c4cccs4)=NN32)cc(OC)c1O (stereo unspecified)	47	8
CCC1CN(C(=O)NCc2ccc(F)cc2)c2ccccc2O1 (stereo unspecified)	-18	-2
Cc1ccc(N2C=C(C(=O)N3CCCCC3)S(=O)(=O)c3ccccc32)cc1Cl	-7	-2
Cc1ccc(CN2C(=O)/C(=C/C(=O)O)Sc3ccccc32)cc1	60*	28
Cc1c(Br)c([N+](=O)[O-])nn1CC(=O)Nc1ccc(C(F)(F)F)cc1[N+](=O)[O-]	9	-5
C=CCNC(=O)COc1ccc(Br)cc1C	-10	4
CC(C)C1C(=O)N(Cc2cn(CC3CCCCC3)nn2)CCS(=O)(=O)N1Cc1ccc(-c2ccncc2)cc1 (stereo unspecified)	54*	-2
O=[N+]([O-])c1ccc(N2CCc3ccccc32)c([N+](=O)[O-])c1	56*	2
O=[N+]([O-])c1ccc(NCCCNS(=O)(=O)c2ccc(Cl)cc2)c(C(F)(F)F)c1	53*	7
Cc1ccccc1C(=O)Nc1cccc(N=Cc2cc([N+](=O)[O-])cc([N+](=O)[O-])c2O)c1	48	-1
Oc1cccc2ccc(/C=C/c3ccc4c(c3)OCO4)nc12	37	-1
CC1CCN(S(=O)(=O)c2ccc(C(=O)Nc3nc(-c4ccccn4)cs3)cc2)CC1	98*	-3
O=C(c1cccs1)N1CCN(c2cc(N3CCCCC3)c(F)cc2[N+](=O)[O-])CC1	51*	-5
NC(N)=NN=C(/C=C/c1ccc([N+](=O)[O-])o1)/C=C/c1ccc([N+](=O)[O-])o1	100*	/
O=C(Cc1csc(SCc2cccc(Cl)c2)n1)Nc1ccc2c(c1)OCCO2	15	0
CCCn1cc2c3c(cccc31)CN(C(=O)c1ccsc1)CC2	39	5
COc1ccc(OC)c(CCNC(=O)CCC(=O)N2CC3CCCN3c3ccccc32)c1 (stereo unspecified)	53*	-2
Cc1cccnc1NC(c1ccc([N+](=O)[O-])cc1)c1ccc2cccnc2c1O (stereo unspecified)	100*	-253

Compound activity deposited in PubChem by University of Kansas High Throughput Screening Laboratory.
